Assay outcomes from PubChem.
This is a sample that favours compounds with a hit; in the whole collection about 5.3% have one here.
SUMO Mot1 rescue – blocks SUMOylation pathway, rescuing yeast Mot1-301 growth. hit rate 1% among 320,000. growth rescue, % at 18.8 µM. AID 2716. S. cerevisiae Mot1-301 growth rescue, ATP luminescence, 38.5C; percent above DMSO median, 100 means doubled;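 active = every valid replicate shows activation above 250% relative to neutral control wells; inactive = the rest, any valid replicate at or below 250%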;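 note: OY570 slx delta 5 strain wells were the positive control but not used for scaling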
HIF activator – HIF pathway transcriptional activation | U2OS HRE-luciferase reporter, luminescence; normalized: DMSO 0%, desferrioxamine 100% | activation, % at 7.5 µM (by protocol) | hit rate 0.32% among 300,000 | AID 1910;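 active = mean activation of at least 10% of the iron chelator positive control signal, with at least half of replicates also reaching 10%; inconclusive = mean and replicate majority disagree about reaching 10%; inactive = mean and most replicates under 10%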
ALR H2O2 inh – blocks human ALR sulfhydryl oxidase activity | AID 485317 | inhibition, % (concentration not given with the values) | hit rate 3.8% among 290,000 | P55789 | purified ALR, DTT oxidation, H2O2 HRP-luminol luminescence;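 active = mean replicate inhibition above about 79%, with every replicate also reaching it, limit read from the data; inconclusive = only one of the two criteria met; inactive = mean below limit and not every replicate reaching it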
Target sequence (P55789 whole entry, looked up): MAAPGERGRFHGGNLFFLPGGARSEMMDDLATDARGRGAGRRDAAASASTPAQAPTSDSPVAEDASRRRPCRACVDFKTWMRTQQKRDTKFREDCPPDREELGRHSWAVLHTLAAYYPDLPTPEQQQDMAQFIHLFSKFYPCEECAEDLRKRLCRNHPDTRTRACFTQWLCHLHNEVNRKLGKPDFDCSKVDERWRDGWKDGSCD
PfM18AAP inh – blocks P. falciparum M18 aspartyl aminopeptidase. hit rate 1.2% among 290,000. inhibition, % at 7.35 µM. recombinant PfM18AAP, H-Glu-NHMec fluorogenic cleavage;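 active = inhibition above the campaign mean inhibition over all tested compounds plus 3 SD, cut at about 28% in these data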;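 note: 0% = plate median of test compound wells and 100% = 2 mM ZnCl2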
The depositor's hits bear a star; u = inconclusive; x = not tested or not shown; + = active, no number.

SMILES	SUMO Mot1 rescue	HIF activator	ALR H2O2 inh	PfM18AAP inh
O=C(NNc1c2ccccc2nc2ccccc12)c1ccc(O)cc1O	-8	0	98*	12
Cc1cccc(NC(=O)CSc2nc3[nH]c(=O)cc(O)c3s2)c1	34	x	99*	x
COc1cccc(N2CCN(S(=O)(=O)c3cn(C)cn3)CC2)c1	-10	0	96*	-19
CCCC(=O)NNC(=O)CCC(=O)NCc1ccccc1	-2	0	2	-4
Nn1cc(-c2ccccc2)nc1SCC(=O)Nc1ccc(S(N)(=O)=O)cc1	-8	0	x	-14
COC(=O)c1ccc(COc2ncnc3c(Cl)cc(Cl)cc23)o1	-7	1	22	0
O=C(CN1CCN(c2ccc(O)cc2)CC1)NC(=O)NCc1ccco1	x	0	98*	14
Cc1cc(C)n(CCc2nc(-c3ccco3)cs2)n1	12	0	99*	-11
Cc1cccc(NC(=O)CSc2c3c(nc4ccccc24)CCC3)n1	-3	0	99*	-1
CC(=O)Nc1ccccc1NS(=O)(=O)c1ccc(Cl)cc1	-8	0	4	11
O=C(c1ccco1)N1CCN(C(=O)c2ccc(-c3ccccc3Cl)o2)CC1	0	x	-3	x
COC(=O)c1c(NS(=O)(=O)Cc2ccccc2)sc2c1CCCC2	20	0	91*	5
Nc1ccc2c(c1)Nc1ccccc1CC2	5	1	99*	8
Cc1ccc(O)c(NC(=O)C2CCCN2C(=O)OCc2ccccc2)c1 (configuration not stated)	-5	0	87*	4
Oc1cncc(Cc2ccccc2)c1	-7	0	12	-14
COc1cc(OC)c(C2CC(=O)N3CN(c4ccc(C)cc4)CSC3=C2C#N)cc1OC (configuration not stated)	9	2	-36	31*
CCn1c(C)nc2cc(C(=O)NNC(=O)Nc3cccc(Cl)c3)ccc21	-3	1	13	31*
COc1ccccc1NC(=S)NNC(=O)c1c(Cl)c(C)nn1C	-9	-4	86*	-2
O=C1CCC(C(=O)NCc2ccccc2)N1 (configuration not stated)	-3	1	x	2
COc1ccc(-c2nc(CS(=O)(=O)CC(=O)NC3CCC(C)CC3)c(C)o2)cc1 (configuration not stated)	17	0	98*	-4
NS(=O)(=O)c1cccc(NC(=O)CSc2nc3ccc(Cl)cc3[nH]2)c1	208	-1	97*	-2
Cc1ccc2nc(NC(=O)CSc3nc(=O)n(CCN(C)C)c4c3CCCC4)sc2c1	34	0	98*	x
CCOC(=O)c1ccccc1NC(=O)CSc1nnnn1C1CCCCC1	-18	0	-1	-3
COc1ccc(/C=C/C(=O)OCC(=O)c2c(C)[nH]c3ccccc23)cc1OC	0	0	x	1
COC(=O)C1=C(C)N(C)C(=O)NC1c1cc(Cl)c(O)c(OC)c1 (configuration not stated)	-7	692*	18	5
SMILES	SUMO Mot1 rescue	HIF activator	ALR H2O2 inh	PfM18AAP inh
O=C1C=CC(=C(c2ccc(O)cc2)c2ccc(O)cc2)C=C1	-18	x	99*	x
COc1ccc(S(=O)(=O)N2CCN(C(=O)CNC(=O)c3ccc4c(c3)OCO4)CC2)cc1	-5	0	-6	x
O=C1CC(SCc2nc3ccccc3[nH]2)C(=O)N1c1cccc(Cl)c1 (configuration not stated)	7	0	98*	-15
O=C(Nc1ccc(N2CCCCCC2)cc1)c1ccc[nH]1	-1	x	99*	x
CN(C)S(=O)(=O)c1cccc(NC(=S)Nc2ccc(Cl)cc2Cl)c1	-24	1	99*	-1
O=C(Nc1ccn(Cc2cccc3ccccc23)n1)c1cccnc1	-14	0	1	4
O=C(COC(=O)/C=C/c1ccc(F)cc1)NCC1CCCO1 (configuration not stated)	11	x	x	x
COc1ccc(/C=C2\Oc3cc(OCC(=O)N4CCC(C(=O)O)CC4)ccc3C2=O)c(OC)c1	-1	0	x	-2
CCCc1cc(=O)[nH]c(SCc2ccccc2)n1	2	-1	x	3
CCc1ccc(NC(=O)C2CC=CCC2C(=O)O)cc1 (configuration not stated)	-9	-2	-6	7
COc1ccccc1NC(=O)CSCc1cc(=O)n2ccsc2n1	-9	0	1	4
CCCCn1c(=O)c2c(O)cc(=O)oc2c2ccccc21	21	22*	-1	2
CCCOc1ccc(-c2nc(=S)[nH][nH]2)cc1	-5	2	99*	-27
CC(=O)NC(=S)NNC(=O)CCc1ccccc1	x	0	41	7
Cc1nnc(NC(=O)C2CC(=O)N(c3ccccc3)C2)s1 (configuration not stated)	1	0	2	-2
Cc1csc(NC(=O)CSc2ncc(-c3ccccc3)[nH]2)n1	-9	2	59	3
Cc1nc(N)sc1C(=O)N/N=C/c1c[nH]c2ccccc12	70	0	91*	10
CCN(CC)c1ccc(/C=C/c2ccc3ccc(OC)cc3[n+]2CC)cc1	138	3	99*	-9
CCCCNC(=O)c1ccc(S(=O)(=O)c2ccc(Cl)cc2)c(NC(C)=O)c1	-8	0	-2	4
CCC/C=N/NC(=O)c1ccccc1O	-19	2	1	19
CCOC(=O)CN1C(=O)C2(OCCCO2)c2cc(Br)ccc21	-16	3	2	8
CCCCS(=O)(=O)Nc1ccc2c(c1)ncn2C1CCCCC1	26	0	-1	-8
S=c1[nH]c(-c2ccccc2)cn1/N=C/c1cccc2ccccc12	-24	0	4	25
COc1ccc(N2CCN(CC(O)COc3cc(C)ccc3C)CC2)cc1 (configuration not stated)	19	-1	9	5
COc1ccc(-c2nc(CS(=O)CC(=O)NCCCN3CCCC(C)C3)c(C)o2)cc1OC (configuration not stated)	-16	3	99*	-2
SMILES	SUMO Mot1 rescue	HIF activator	ALR H2O2 inh	PfM18AAP inh
Oc1c(C(c2ccco2)N2CCN(C(c3ccccc3)c3ccccc3)CC2)sc2ncnn12 (configuration not stated)	302	0	x	21
COc1ccccc1OCCN1CSC(=S)N(C)C1	+	0	x	2
O=C(c1ccccc1)N1CCN=C1SCc1ccc([N+](=O)[O-])cc1	-12	0	99*	14
C/C(CC(=O)Nc1cccc(F)c1)=N\NC(=O)c1ccncc1	73	0	47	-1
O=C(CN1CCCCCC1)Nc1ccc(S(=O)(=O)N2CCOCC2)cc1	7	-1	2	-2
Cc1ccc2nc(SCC(=O)Nc3cccnc3Cl)[nH]c2c1	18	x	88*	x
O=c1[nH]c2cc3c(cc2cc1CN(Cc1cccnc1)C(=S)NCc1ccco1)OCCO3	-13	0	-9	2
Cc1ccc(C2c3c(oc4ccccc4c3=O)C(=O)N2c2nnc(C(C)C)s2)o1 (configuration not stated)	5	0	97*	-7
Cc1ccc(Nc2c(-c3ccccc3)nc3cnccn23)cc1	124	0	98*	8
